About 83,000 compounds went through this panel and 20% of them were active in at least one assay; those are over-represented in the sample as a whole.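 For each line, cells grew in 96-well plates with the test compound present at a single concentration for 48 hours.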 Values without a mark were called inactive. Activity calls are given as the source filed them. The calls were made as follows: active = growth percent below 10; inactive = the rest.
How the values were obtained:
Assay in all cases: NCI-60 one-dose screen, 48 h (100 = growth as untreated, 0 = no growth, -100 = all killed)
Conditions in all cases: 10 µM unless noted
SK-MEL-2 melanoma = tested on: SK-MEL-2 melanoma
EKVX NSCLC = tested on: EKVX NSCLC
SN12C renal = tested on: SN12C renal
UO-31 renal = tested on: UO-31 renal
TK-10 renal = tested on: TK-10 renal
ACHN renal = tested on: ACHN renal
CAKI-1 renal = tested on: CAKI-1 renal
A498 renal = tested on: A498 renal
CCRF-CEM leukemia = tested on: CCRF-CEM leukemia
MOLT-4 leukemia = tested on: MOLT-4 leukemia
SR leukemia = tested on: SR leukemia
OVCAR-8 ovarian = tested on: OVCAR-8 ovarian
OVCAR-5 ovarian = tested on: OVCAR-5 ovarian
OVCAR-4 ovarian = tested on: OVCAR-4 ovarian
SK-OV-3 ovarian = tested on: SK-OV-3 ovarian
IGROV1 ovarian = tested on: IGROV1 ovarian
OVCAR-3 ovarian = tested on: OVCAR-3 ovarian
HS 578T breast = tested on: HS 578T breast
NCI/ADR-RES ovarian = tested on: NCI/ADR-RES ovarian

SMILES | growth (SK-MEL-2 melanoma) [%] | growth (EKVX NSCLC) [%] | growth (SN12C renal) [%] | growth (UO-31 renal) [%] | growth (TK-10 renal) [%] | growth (ACHN renal) [%] | growth (CAKI-1 renal) | growth (A498 renal) | growth (CCRF-CEM leukemia) | growth (MOLT-4 leukemia) | growth (SR leukemia) | growth (OVCAR-8 ovarian) [%] | growth (OVCAR-5 ovarian) [%] | growth (OVCAR-4 ovarian) [%] | growth (SK-OV-3 ovarian) [%] | growth (IGROV1 ovarian) | growth (OVCAR-3 ovarian) | growth (HS 578T breast) | growth (NCI/ADR-RES ovarian)
COc1ccc2sc3c(NCCO)nc4ccccc4c3c(=O)c2c1 | 107 | 70.3 | 96.6 | 79.4 | 103 | 98.1 | 90.5% | 48.7% | 75.3% | 89.3% | 83.9% | 92.1 | 102 | 114 | 110 | 113% | 122% | 95.4% | 99.6%
CCOC(=O)C1=C(N)Oc2c(sc3c(C)cccc23)C1c1ccc(F)cc1 (configuration not stated) | 42.5 | 44.9 | 30.5 | 40.7 | 76 | 30.7 | 2.3% (active) | -5.94% (active) | 4.35% (active) | 10.2% | 5.82% (active) | 19 | 27.9 | 42.7 | 60 | 16.9% | -32.9% (active) | 13.6% | 6.4% (active)
NCCNc1nc2ccccc2c2c(=O)c3cccc(F)c3sc12 | 102 | 74.1 | 47.5 | 40.7 | 71.7 | 34.2 | 39.6% | 59.7% | 34.5% | 7.98% (active) | 12.3% | 46.5 | 81.8 | 48.3 | 78.8 | 48% | 53.1% | 67.6% | 53.9%
Cc1cccc2c3c(sc12)C(c1ccc(F)cc1)C(C#N)=C(N)O3 (configuration not stated) | 50.1 | 52.6 | 25.2 | 36.7 | 78.8 | 24.8 | -0.939% (active) | 4.47% (active) | 13.8% | 12.5% | 9.36% (active) | 18.9 | 25.9 | 60.8 | 60.7 | 20.6% | 3.36% (active) | 28.7% | 12%
Cc1cc(-c2cc(C)c(N)cc2C)c(C)cc1N | 90.5 | 115 | 89.9 | 78.7 | 101 | 92.8 | 87.3% | 105% | 89.8% | 100% | 45.5% | 103 | 97.2 | 117 | 95.7 | 109% | 107% | 107% | 100%
Cn1cc(-c2cc3ncnc(Nc4ccc(CC(=O)Nc5cc(C(C)(C)C)on5)cc4)c3s2)cn1 | 14 | 60.2 | 15.4 | 11 | 17.8 | 14.1 | 9.29% (active) | -18.6% (active) | 10.8% | 17.4% | 10.9% | 40.7 | 61.6 | 34.7 | 10.4 | 11.1% | 36.6% | 15.6% | 60.6%
CS(=O)(=O)N(c1cc(-c2ccc3ncnc(Nc4ccc(F)c(Cl)c4)c3c2)cnc1Cl)S(C)(=O)=O | 27.3 | 26.3 | 31.6 | 17.1 | 19 | 35.5 | 31.9% | -30.8% (active) | 18.4% | 6.91% (active) | 47.5% | 66.1 | 30.6 | 65.7 | 14.6 | -22.3% (active) | 36.1% | -1.88% (active) | 69%
Cc1ccc(C(CC(=O)O)c2c(C)[nH][nH]c2=O)cc1 (configuration not stated) | 113 | 105 | 98.2 | 93 | 98.6 | 104 | 101% | 112% | 97.1% | 98.8% | 99% | 101 | 106 | 111 | 97.7 | 105% | 109% | 109% | 102%

Reference: PubChem BioAssay (NCI)
